This is an account of results in PubChem BioAssay AID2253 (Southern Research Specialized Biocontainment Screening …, 2010).

The structures appear in SMILES notation. About 1,300 (59%) of roughly 2,200 compounds were called active. The rule behind the calls is not given here. The set was probably picked from earlier hits. Only a sample is shown. Results with a measured potency or affinity are listed apart.

A short description of this experiment: human monocytic cell viability reduction – S. typhimurium screen hits, cytotoxicity control for Salmonella PhoP regulon inhibitors, dose response (AID 2253). The note with it: THP-1 viability, CellTiter-Glo luminescence, 72 h; series mostly up to 50 µM; viability: at the top concentration. On the technique in general: ATP-based viability assays read luminescence as a measure of living cells.
In the case of `Cc1nc(N)sc1Cc1ccc2c(c1)OCO2`, the viability (usually a read-out of living cells in per cent, often relative to untreated cells) was 81.2% (inactive).
The figure for `CCSc1cc(N2CCCC2)nc(-c2cccc(C)c2)n1` is 92.8% (inactive); for `O=C(CN1C(=O)c2ccccc2C1=O)N1CCN(c2ccccn2)CC1` it is 93.9% (inactive).
Consider `CCN(Cc1ccccc1)C(=O)CN1C(=S)NC(C)(C)CC1C` (stereo not drawn), for which the “viability” value was 105% (inactive).
The figure for `Cc1cccc(NC(=O)c2cc(N3C(=O)CCC3=O)ccc2Cl)n1` is 92.3% (inactive); for `CN1CCN(S(=O)(=O)c2ccc(-c3ccccc3)cc2)CC1` it is 89.2% (inactive); for `CC1CCN(S(=O)(=O)c2cccc(C(=O)N(C)C3CCS(=O)(=O)C3)c2)CC1` (stereo not drawn) it is 92% (inactive).
With `COCCCNc1ccnc2c(Cl)cccc12` the figure was 85.6% (inactive).
With `CC(C)c1ccc(NC(=O)Nc2cc3sccc3n2C)cc1` the figure was 89.7% (inactive).
Take `CSc1cccc(NC(=O)c2ccco2)c1`: the “viability” value is 91.9% (inactive).
With `COc1ccc(Cl)cc1C(=O)Nc1ccc(NC(=O)c2ccco2)cc1` the figure was 93.1% (inactive); with `CCC(C)C(NC(=O)OCc1ccccc1)C(=O)OCN1C(=O)c2ccccc2C1=O` (stereo not drawn), 102% (inactive).
Take `COc1ccc(C(=O)Nc2cc(C)ccc2NC(=O)COc2ccccc2)cc1`: the “viability” value was 81.1% (inactive).
With `COC(=O)CCC(=O)Nc1ccc(OC)cc1` the figure was 101% (inactive).
The figure for `Cc1sc(NC(=O)c2ccco2)c(CN2CCN(c3ccc(F)cc3)CC2)c1C` is 89.5% (inactive).
The figure for `CCOC(=O)c1c(C)[nH]c(C)c1C(=O)CSc1ncccn1` is 81.8% (inactive); for `COc1cc(OC)cc(C(=O)N[C@H](C(=O)OCC(=O)Nc2ccc(C(N)=O)cc2)C(C)C)c1` it is 89.5% (inactive).
Consider `Cc1ccc(-c2nnc(SCC(=O)N3CCCc4ccccc43)n2N)cc1`, for which the “viability” value is 82.7% (inactive).
Take `COC(=O)c1sccc1NC(=O)C1C2C=CC(O2)C1C(=O)O` (stereo not drawn): the “viability” value is 90.1% (inactive).
In the case of `CN(C)c1nc(N)nc(Cn2ccnc2)n1`, the “viability” value was 92.4% (inactive).
As for `O=C(Cc1cccs1)N(c1ccccc1)C1C=CS(=O)(=O)C1` (stereo not drawn), the “viability” value was 89.7% (inactive).
Take `CC(=O)N(Cc1ccc(Cl)cc1)c1cnccn1`: the “viability” value is 96.4% (inactive).
`CC1(C)CC(=O)C=C(Nc2ccccc2NC(=O)c2cnccn2)C1`: the “viability” value is 101% (inactive).
Regarding `CCn1cc(C(=O)NCCO)c(=O)c2cc(F)c(N3CCN(C)CC3)cc21`, the “viability” value was 85.3% (inactive).
With `COc1ccc(N2C(=O)C3CCCN3C2c2cccc(C)c2)cc1Cl` (stereo not drawn) the figure was 92.3% (inactive).
With `Cc1ccc(C(=O)CSc2ncnc3sc4c(c23)CCCC4)cc1` the figure was 95.6% (inactive); with `CSc1nnc2c3c4c(sc3nc(-n3nc(C)cc3C)n12)COC(C)(C)C4`, 91.8% (inactive); with `O=C(Nn1c(O)c(C=C2N=c3ccccc3=N2)sc1=S)c1ccc(Cl)cc1`, 93% (inactive).
On to `Cc1ccc(NC(=S)NCc2cccnc2)cc1`, for which the “viability” value was 91.9% (inactive).
With `COc1ccc(Br)cc1C(=O)NCc1cccnc1` the figure was 94% (inactive); with `S=C(Nc1ccc(Cl)c(Cl)c1)N1CCOCC1`, 85.7% (inactive).
With `S=C(NCc1cccnc1)Nc1cccc(Cl)c1` the figure was 97.7% (inactive); with `Cc1cc(=O)oc(C)c1C(=O)NCc1cccnc1`, 105% (inactive).
Regarding `Cc1ccc(C)c(C(=O)NCc2ccncc2)c1`, the “viability” value is 84% (inactive).
`C=CCSc1nnc(-c2ccc(Cl)cc2Cl)o1`: the “viability” value is 80.3% (inactive).
Consider `CNC(=S)N1CCN(c2c(F)cc3c(=O)c(C(=O)O)cn(C4CC4)c3c2OC)CC1C` (stereo not drawn), for which the “viability” value is 91.2% (inactive).
Turning to `COc1c(N2CCNC(C)C2)c(F)cc2c(=O)c(C(=O)O)cn(C3CC3)c12` (stereo not drawn), the “viability” value is 93.2% (inactive).
For the compound `COc1c(N2CCN(C(=S)Nc3ccc(F)cc3)C(C)C2)c(F)cc2c(=O)c(C(=O)O)cn(C3CC3)c12` (stereo not drawn), the “viability” value is 98.2% (inactive).
The figure for `COc1c(N2CCN(C(=S)NC3CC4CCC3C4)C(C)C2)c(F)cc2c(=O)c(C(=O)O)cn(C3CC3)c12` (stereo not drawn) is 102% (inactive); for `CC(=O)Nc1c(C#N)c(C(C)(C)C)cn1C` it is 94.6% (inactive).
Consider `COc1ccc(N(CC(=O)Nc2ccccc2SC)S(C)(=O)=O)cc1OC`, for which the “viability” value is 88.8% (inactive).
`COc1ccc(S(=O)(=O)N2Cc3ccccc3CC2C(=O)N2CCOCC2)cc1OC` (stereo not drawn): the “viability” value is 87.6% (inactive).
As to `CCN1C(=O)/C(=C/N2CC(C)CC(C)C2)SC1=S` (stereo not drawn), the “viability” value was 91.9% (inactive).
With `Cc1ccc(NC2CC(=O)N(Cc3ccccc3)C2=O)cc1` (stereo not drawn), the “viability” value is 83.9% [at 25 µM] (inactive).
With `CCc1ccc(NC(=O)c2noc3c2CCc2ccccc2-3)cc1`, the “viability” value is 103% (inactive).
Regarding `Cc1ccc(N2C(=O)CC(n3ccnc3)C2=O)cc1C` (stereo not drawn), the “viability” value is 96.2% (inactive).
Turning to `CN(C)CC(=O)Nc1nc(-c2ccccc2)cs1`, the “viability” value was 83.1% (inactive).
In the case of `COc1ccc2cc(C)c3nnc(SCC(=O)Nc4nc(-c5ccccc5)cs4)n3c2c1`, the “viability” value was 98.8% (inactive).
As for `CS(=O)(=O)c1ccc([C@@H](O)[C@@H](CO)NC(=O)C(Cl)Cl)cc1`, the “viability” value was 81.8% (inactive).
For the compound `CCOCc1nnc(NC(=O)COC)s1`, the “viability” value is 95.1% (inactive).
Regarding `CC(NC(=O)CSc1nc2c(cc1C#N)CN(C)CC2)c1ccccc1` (stereo not drawn), the “viability” value was 88.5% (inactive).
For the compound `COc1cccc(C=NCCNC(=O)c2nonc2N)c1O`, the “viability” value is 85.4% (inactive).
The figure for `O=C1CCc2cc(S(=O)(=O)N3CCN(c4cccc(Cl)c4)CC3)ccc2N1` is 99.2% (inactive); for `CCN(CC)c1ccc(/C=C(\C#N)C(=O)NCc2ccco2)cc1` it is 96.3% (inactive); for `CCOC(=O)C1CCCN(S(=O)(=O)c2ccc(Br)c(OC)c2)C1` (stereo not drawn) it is 96.5% (inactive).
As for `CCn1cc(C(=O)O)c(=O)c2cc(F)c(N3CCN(C(=S)Nc4ccc(OC)cc4)CC3)cc21`, the “viability” value is 85.5% (inactive).
The figure for `C/C(Nc1ccc(F)cc1)=C(/C#N)C(N)=O` is 103% (inactive); for `Cc1cc(-c2c(C)n([O-])c(C)c(C)[n+]2=O)ccc1F` it is 92.8% (inactive).
The figure for `CCC(Sc1ncccc1C(=O)OC(C)C)C(=O)N1CCOCC1` (stereo not drawn) is 96.5% (inactive).
In the case of `Cc1cc(NC(=O)c2cnn3cccnc23)no1`, the “viability” value was 93.6% (inactive).
The figure for `CCn1cc(C(=O)NCCCO)c(=O)c2cc(F)c(N3CCN(C)CC3)cc21` is 97.5% (inactive); for `O=c1[nH]c(CSc2nnc(NCCCN3CCOCC3)s2)nc2cc(Cl)ccc12` it is 81.3% (inactive); for `C=CC#CC[N+]1(CC#Cc2ccccc2)CCOCC1` it is 91.7% (inactive).
`CN1CCCC(OC(=O)c2ccc(Cl)cc2)C1` (stereo not drawn): the “viability” value was 101% (inactive).
The figure for `O=C(O)/C=C/C(=O)Nc1cccc(C(F)(F)F)c1` is 91.1% (inactive).
Turning to `FC(F)(F)c1cccc(NC(=S)NCCN2CCOCC2)c1`, the “viability” value is 89% (inactive).
With `c1ccc(-c2nnc(SCCC3OCCCO3)o2)cc1` the figure was 88.8% (inactive); with `Cc1cc(-c2csc(NC(=O)c3ccc(C#N)cc3)n2)c(C)n1Cc1ccco1`, 90.3% (inactive).
With `Cc1ccc(CNC(=O)C2CCCN(S(=O)(=O)c3c(C)noc3C)C2)cc1` (stereo not drawn), the “viability” value is 92.4% (inactive).
As for `Cc1cccc(-n2c(N)cc(=O)[nH]c2=S)c1C`, the “viability” value was 85.5% (inactive).
With `Cc1cc(C)c(NC(=O)c2cn3c4c(c(N5CCN(C)CC5)c(F)cc4c2=O)OCC3C)c(C)c1` (stereo not drawn) the figure was 95.3% (inactive).
Regarding `Cc1ccc(N2C(=O)CC(Nc3ccccc3)C2=O)cc1` (stereo not drawn), the “viability” value is 105% (inactive).
With `CC1(C)CC(=O)C(C(=O)/C=C/NCCc2ccccc2)C(=O)C1` the figure was 99.1% (inactive).
With `COc1cc(C2C(C(=O)c3ccc(C)o3)=C(O)C(=O)N2CCc2ccccc2)ccc1O` (stereo not drawn) the figure was 82.5% (inactive).
The figure for `c1ccc(COc2cccc(CN3CCN(c4ccccn4)CC3)c2)cc1` is 80.1% (inactive).
Take `O=c1[nH]c(CN2CCCCC2)nc2ccccc12`: the “viability” value is 97.8% (inactive).
Turning to `CCCC(=O)c1c[nH]c(C(=O)NCCCN2CCOCC2)c1`, the “viability” value was 102% (inactive).
The figure for `CCOc1ccc(S(=O)(=O)NNC(=S)Nc2ccc(Br)cc2)cc1` is 95.5% (inactive); for `O=C(CSc1nc2ccccc2o1)Nc1ccc(N2CCOCC2)cc1` it is 96.8% (inactive); for `O=C(CSc1nc2ccccc2o1)Nc1ccc(N2CCOCC2)c(Cl)c1` it is 80.9% (inactive).
As to `CCCCC(=O)NCCNC(=O)c1cc(OCC(F)(F)F)ccc1OCC(F)(F)F`, the “viability” value is 100% (inactive).
With `COc1ccc(-c2ccc(-c3noc(-c4cccs4)n3)c(OC)n2)cc1` the figure was 106% (inactive).
For `Cc1noc(C)c1CSc1nc2ccccc2nc1NS(=O)(=O)c1ccc(Cl)cc1`, the “viability” value is 112% (inactive).
As to `Fc1cccc(NCc2cn3ccccc3n2)c1`, the “viability” value was 94.1% (inactive).
With `COc1ccc(CN2C(=O)Cc3c2nc(N)c2c(N)nc(N4CCCCC4)c(C#N)c32)cc1` the figure was 84.8% (inactive); with `CCn1cc(C(=O)O)c(=O)c2cc(F)c(N3CCN(C(=S)NC(=O)c4ccccc4F)CC3)cc21`, 94.8% (inactive); with `CCn1cc(C(=O)O)c(=O)c2cc(F)c(N3CCN(C(=S)NC(=O)c4ccccc4)CC3)cc21`, 99.5% (inactive).
For the compound `CCCNC(=O)c1cn(CC)c2cc(N3CCN(C)CC3)c(F)cc2c1=O`, the “viability” value was 92.9% (inactive).
The figure for `CCCCNC(=O)c1cn(CC)c2cc(N3CCN(C)CC3)c(F)cc2c1=O` is 113% (inactive); for `N#C/C=C(/N)c1ccc(Br)cc1` it is 89.6% (inactive); for `Oc1ccccc1-c1nc(/C=C/c2ccccc2)nn1-c1ccccc1` it is 81.1% (inactive).
As for `CCn1cc(C(=O)O)c(=O)c2cnc(N3CCNCC3)nc21`, the “viability” value is 96.9% (inactive).
For the compound `N#Cc1c(N)n[nH]c1-c1cc2c([nH]1)CCCC2`, the “viability” value is 85.7% (inactive).
With `O=C(CSc1ccc(Cl)cc1)Nc1ccccc1N1CCN(C(=O)c2ccc(Cl)cc2)CC1` the figure was 92.9% (inactive).
The figure for `O=C(CCN1C(=O)C2C3C=CC(C3)C2C1=O)N1CCN(c2cccc(Cl)c2)CC1` (stereo not drawn) is 82.6% (inactive); for `CN(C(=O)c1cccc(C#N)c1)c1nnc(-c2cnccn2)s1` it is 96% (inactive).
In the case of `NC(=O)N1OCC2COc3ccc4ccccc4c3C21` (stereo not drawn), the “viability” value was 96.9% (inactive).
In the case of `COc1c(N2CCN[C@H](C)C2)c(F)cc2c(=O)c(C(=O)O)cn(C3CC3)c12`, the “viability” value was 95.7% (inactive).
Regarding `COC(=O)c1sccc1NC(=O)c1csc2c1CCCC2`, the “viability” value was 82.9% (inactive).
With `COc1cc(C2Nc3cccc4cccc(c34)N2)cc(OC)c1OC(C)=O` the figure was 90% (inactive); with `CC(=O)Oc1c2occc2cc2ccc(=O)oc12`, 91.6% (inactive).
With `CCOc1ccc2nc(COC(=O)c3ccco3)c(C(C)=O)[n+]([O-])c2c1` the figure was 90.3% (inactive); with `CC1=CC(C)(C)n2c(O)c(C3=NC(=S)NC3=O)c3cc(OC(=O)c4cccc5ccccc45)cc1c32`, 90.9% (inactive); with `Cc1nc(-c2ccccn2)sc1C(=O)Nc1ccc(F)cc1F`, 91.3% (inactive).
Turning to `COC(=O)c1cn(C(=O)c2cccs2)c2ccccc12`, the “viability” value is 84.2% (inactive).
With `Cc1cc2cc(CNS(=O)(=O)c3ccc4ccccc4c3)ccc2n1C` the figure was 93.5% (inactive); with `Cc1c(NS(=O)(=O)c2ccccc2)c(=O)n(-c2ccccc2)n1C`, 103% (inactive).
The figure for `C=CCSc1ncnc2sc(C)c(C)c12` is 90.1% (inactive); for `c1ccn2c(CNc3ncnc4sccc34)nnc2c1` it is 97.4% (inactive).
The figure for `N/C(=N\OC(=O)c1cccs1)C1(c2ccc(Cl)cc2Cl)CC1` is 96.5% (inactive); for `COc1ccc(C(C)=O)c2c(O)cccc12` it is 80.5% (inactive).
In the case of `Cc1ccc(C2NNC(=O)C2NC(=O)c2ccccc2)cc1` (stereo not drawn), the “viability” value is 95.8% (inactive).
Regarding `Cc1ccc(S(=O)(=O)NNC(=O)c2ccc(O)cc2)cc1`, the “viability” value is 80.1% (inactive).
